# Assay results: the supplement of paper PMC11001985
# Compound: C#CCNC(=O)CCSSCCC(=O)NCCc1ccc(C=O)c(C=O)c1
# Test: lysine labeling ratio R10:1 (500 µM / 50 µM probe), SILAC-ABPP in living cells; higher = lower intrinsic lysine reactivity toward the probe, active = 2 or less
# Conditions: HeLa; probe concentrations 500 vs 50 µM
# How it was run: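 SILAC light and heavy living HeLa cells in PBS at room temperature were labelled with 50 µM or 500 µM of an alkyne-tagged, disulfide-linked lysine probe, with forward and reverse label swaps. Mixed lysates were clicked to biotin-azide, trypsin-digested, captured on neutravidin, DTT-released, alkylated and analysed by LC-MS/MS on a TIMS-TOF Pro. R is the filtered median high-probe/low-probe MS1 peptide ratio per lysine, then the median across forward and reverse replicates. Ratios are capped at 20.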
# Sequence of UniProt Q15149 (Q15149 whole entry): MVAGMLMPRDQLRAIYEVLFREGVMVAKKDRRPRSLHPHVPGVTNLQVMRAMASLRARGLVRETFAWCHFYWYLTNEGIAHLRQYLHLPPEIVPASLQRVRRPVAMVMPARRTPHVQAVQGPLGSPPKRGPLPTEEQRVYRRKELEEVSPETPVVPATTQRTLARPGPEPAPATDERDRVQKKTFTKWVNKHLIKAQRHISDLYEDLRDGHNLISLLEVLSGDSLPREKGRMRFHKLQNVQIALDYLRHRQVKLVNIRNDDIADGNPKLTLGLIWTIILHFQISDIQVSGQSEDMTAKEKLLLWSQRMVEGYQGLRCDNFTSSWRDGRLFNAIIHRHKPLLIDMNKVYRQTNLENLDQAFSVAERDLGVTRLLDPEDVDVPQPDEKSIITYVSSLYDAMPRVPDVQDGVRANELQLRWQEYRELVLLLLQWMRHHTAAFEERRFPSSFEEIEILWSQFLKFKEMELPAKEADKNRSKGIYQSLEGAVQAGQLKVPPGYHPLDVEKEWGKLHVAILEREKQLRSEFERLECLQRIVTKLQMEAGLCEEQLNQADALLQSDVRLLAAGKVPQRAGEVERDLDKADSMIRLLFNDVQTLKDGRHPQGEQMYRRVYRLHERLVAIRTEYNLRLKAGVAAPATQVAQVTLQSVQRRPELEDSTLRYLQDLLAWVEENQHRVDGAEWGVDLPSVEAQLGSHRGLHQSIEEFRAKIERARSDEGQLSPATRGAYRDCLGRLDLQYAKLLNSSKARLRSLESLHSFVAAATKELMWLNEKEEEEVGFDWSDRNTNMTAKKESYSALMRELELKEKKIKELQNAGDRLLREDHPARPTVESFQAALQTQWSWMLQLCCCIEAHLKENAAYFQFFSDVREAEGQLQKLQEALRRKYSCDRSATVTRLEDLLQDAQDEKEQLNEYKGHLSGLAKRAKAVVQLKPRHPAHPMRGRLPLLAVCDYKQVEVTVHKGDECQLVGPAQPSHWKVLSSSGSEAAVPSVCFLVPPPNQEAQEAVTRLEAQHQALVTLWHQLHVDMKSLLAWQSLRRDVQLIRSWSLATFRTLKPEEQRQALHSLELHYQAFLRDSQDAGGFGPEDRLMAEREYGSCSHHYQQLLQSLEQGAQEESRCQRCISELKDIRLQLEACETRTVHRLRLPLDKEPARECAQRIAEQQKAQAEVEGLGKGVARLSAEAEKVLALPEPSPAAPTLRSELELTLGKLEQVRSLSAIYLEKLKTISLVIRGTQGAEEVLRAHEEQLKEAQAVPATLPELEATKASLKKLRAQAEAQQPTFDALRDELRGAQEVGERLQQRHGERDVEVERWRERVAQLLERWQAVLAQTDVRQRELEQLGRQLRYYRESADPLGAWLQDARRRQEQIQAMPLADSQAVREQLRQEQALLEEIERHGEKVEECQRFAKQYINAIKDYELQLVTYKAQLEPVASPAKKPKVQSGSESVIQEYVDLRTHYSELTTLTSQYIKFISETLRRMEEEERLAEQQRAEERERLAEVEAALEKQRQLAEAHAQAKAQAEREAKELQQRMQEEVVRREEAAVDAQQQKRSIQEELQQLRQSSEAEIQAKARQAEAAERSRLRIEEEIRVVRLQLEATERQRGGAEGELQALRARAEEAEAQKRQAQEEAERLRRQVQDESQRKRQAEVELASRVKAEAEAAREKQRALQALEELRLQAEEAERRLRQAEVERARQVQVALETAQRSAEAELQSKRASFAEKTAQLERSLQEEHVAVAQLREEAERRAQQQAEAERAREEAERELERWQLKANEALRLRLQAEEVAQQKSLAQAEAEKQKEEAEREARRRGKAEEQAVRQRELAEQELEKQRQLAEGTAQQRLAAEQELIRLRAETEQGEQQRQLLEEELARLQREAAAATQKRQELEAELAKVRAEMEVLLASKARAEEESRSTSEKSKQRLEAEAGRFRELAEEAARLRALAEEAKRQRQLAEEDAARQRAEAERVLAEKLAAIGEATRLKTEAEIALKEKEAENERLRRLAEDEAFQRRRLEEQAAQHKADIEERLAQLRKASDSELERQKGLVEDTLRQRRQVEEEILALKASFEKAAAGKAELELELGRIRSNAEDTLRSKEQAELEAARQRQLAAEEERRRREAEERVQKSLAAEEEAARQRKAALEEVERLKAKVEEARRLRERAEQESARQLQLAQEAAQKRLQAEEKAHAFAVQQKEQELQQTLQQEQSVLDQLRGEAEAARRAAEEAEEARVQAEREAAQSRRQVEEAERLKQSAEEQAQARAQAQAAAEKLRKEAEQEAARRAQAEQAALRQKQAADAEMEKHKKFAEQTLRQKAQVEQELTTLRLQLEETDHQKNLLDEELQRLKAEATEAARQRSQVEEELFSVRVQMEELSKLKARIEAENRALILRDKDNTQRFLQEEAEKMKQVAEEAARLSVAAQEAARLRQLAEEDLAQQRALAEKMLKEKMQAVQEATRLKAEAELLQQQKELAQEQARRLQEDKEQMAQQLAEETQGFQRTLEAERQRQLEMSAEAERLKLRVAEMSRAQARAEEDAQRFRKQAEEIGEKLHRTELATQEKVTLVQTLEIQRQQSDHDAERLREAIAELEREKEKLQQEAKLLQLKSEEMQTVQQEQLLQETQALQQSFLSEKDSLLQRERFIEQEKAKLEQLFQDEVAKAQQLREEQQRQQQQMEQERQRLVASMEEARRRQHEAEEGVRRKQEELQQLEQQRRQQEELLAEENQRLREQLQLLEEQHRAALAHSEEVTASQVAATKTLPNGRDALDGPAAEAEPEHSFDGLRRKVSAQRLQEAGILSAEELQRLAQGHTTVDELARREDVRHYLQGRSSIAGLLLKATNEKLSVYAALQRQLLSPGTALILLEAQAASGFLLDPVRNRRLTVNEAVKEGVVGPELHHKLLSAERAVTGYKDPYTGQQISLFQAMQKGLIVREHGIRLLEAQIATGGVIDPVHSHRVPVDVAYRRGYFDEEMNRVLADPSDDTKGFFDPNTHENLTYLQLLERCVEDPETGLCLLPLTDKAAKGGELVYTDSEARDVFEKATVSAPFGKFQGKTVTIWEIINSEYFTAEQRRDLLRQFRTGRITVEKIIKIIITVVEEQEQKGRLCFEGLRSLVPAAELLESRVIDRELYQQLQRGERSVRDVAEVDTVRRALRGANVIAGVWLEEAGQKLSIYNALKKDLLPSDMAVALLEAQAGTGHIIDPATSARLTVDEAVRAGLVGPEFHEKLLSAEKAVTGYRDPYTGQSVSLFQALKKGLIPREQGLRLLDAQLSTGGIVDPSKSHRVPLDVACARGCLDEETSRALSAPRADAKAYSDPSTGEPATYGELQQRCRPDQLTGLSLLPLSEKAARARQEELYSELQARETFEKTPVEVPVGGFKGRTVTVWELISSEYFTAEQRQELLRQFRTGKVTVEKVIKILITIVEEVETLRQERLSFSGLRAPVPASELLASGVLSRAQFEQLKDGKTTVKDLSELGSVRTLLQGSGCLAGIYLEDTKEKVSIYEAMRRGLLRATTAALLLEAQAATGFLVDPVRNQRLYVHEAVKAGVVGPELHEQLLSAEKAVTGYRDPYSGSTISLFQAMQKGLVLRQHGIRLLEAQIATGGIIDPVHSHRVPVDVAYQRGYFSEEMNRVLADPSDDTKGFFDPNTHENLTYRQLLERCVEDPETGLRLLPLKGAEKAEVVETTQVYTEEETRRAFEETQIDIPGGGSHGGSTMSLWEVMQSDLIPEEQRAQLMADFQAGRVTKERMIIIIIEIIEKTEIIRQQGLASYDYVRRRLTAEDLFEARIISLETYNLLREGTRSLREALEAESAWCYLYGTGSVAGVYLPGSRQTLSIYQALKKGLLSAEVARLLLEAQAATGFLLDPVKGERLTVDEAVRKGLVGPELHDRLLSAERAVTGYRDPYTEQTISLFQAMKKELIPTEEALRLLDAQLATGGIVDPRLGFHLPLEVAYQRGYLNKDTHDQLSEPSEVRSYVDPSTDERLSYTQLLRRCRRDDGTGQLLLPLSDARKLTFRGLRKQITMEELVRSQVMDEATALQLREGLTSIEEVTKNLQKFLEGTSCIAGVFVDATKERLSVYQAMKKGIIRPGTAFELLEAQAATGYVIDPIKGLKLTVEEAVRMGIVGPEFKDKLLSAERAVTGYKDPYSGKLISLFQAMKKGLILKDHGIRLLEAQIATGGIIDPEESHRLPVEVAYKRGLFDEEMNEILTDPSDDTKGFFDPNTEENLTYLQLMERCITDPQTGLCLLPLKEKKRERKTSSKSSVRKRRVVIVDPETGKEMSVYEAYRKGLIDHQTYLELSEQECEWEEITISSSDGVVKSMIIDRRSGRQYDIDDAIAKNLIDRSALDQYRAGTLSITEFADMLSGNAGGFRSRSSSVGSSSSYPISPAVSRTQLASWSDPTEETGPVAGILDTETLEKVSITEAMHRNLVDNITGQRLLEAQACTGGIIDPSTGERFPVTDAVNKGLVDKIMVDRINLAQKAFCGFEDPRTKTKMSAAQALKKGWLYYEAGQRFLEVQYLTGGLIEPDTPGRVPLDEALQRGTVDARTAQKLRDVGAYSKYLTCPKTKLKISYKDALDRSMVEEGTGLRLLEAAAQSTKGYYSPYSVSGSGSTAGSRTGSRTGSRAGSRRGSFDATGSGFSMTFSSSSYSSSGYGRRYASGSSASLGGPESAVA
# Sequence of UniProt P08727 (P08727 whole entry): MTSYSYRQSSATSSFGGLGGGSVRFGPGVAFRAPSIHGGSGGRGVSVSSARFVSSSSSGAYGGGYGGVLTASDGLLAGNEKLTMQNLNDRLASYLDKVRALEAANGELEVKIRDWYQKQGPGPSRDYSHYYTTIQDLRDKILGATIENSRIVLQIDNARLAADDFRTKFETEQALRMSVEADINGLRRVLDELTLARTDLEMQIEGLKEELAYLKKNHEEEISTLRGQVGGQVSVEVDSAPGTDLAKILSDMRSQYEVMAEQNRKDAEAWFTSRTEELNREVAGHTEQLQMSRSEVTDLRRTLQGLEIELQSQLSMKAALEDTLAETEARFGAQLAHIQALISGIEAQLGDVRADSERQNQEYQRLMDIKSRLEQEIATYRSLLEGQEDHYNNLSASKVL
row,Target,lysine labeling ratio R10:1
1,TXNRD1 (lysine site: K245) (UniProt Q16881),7.79 (inactive)
2,JPT2 (lysine site: K67) (UniProt Q9H910),4.42 (inactive)
3,HNRNPU (lysine site: K265) (UniProt Q00839),2.4 (inactive)
4,ANXA2 (lysine site: K279) (UniProt P07355),5.78 (inactive)
5,FAT4 (lysine site: K2215) (UniProt Q6V0I7),3.48 (inactive)
6,AHNAK (lysine site: K2993) (UniProt Q09666),1 (active)
7,LRP1 (lysine site: K2653) (UniProt Q07954),1.54 (active)
8,UniProt Q15149 (lysine site: K2350),4.82 (inactive)
9,EZR (lysine site: K64) (UniProt P15311),0.907 (active)
10,MCAM (lysine site: K398) (UniProt P43121),5.61 (inactive)
11,UniProt O43865 (lysine site: K302),1.25 (active)
12,UniProt P02533 (lysine site: K328),11.3 (inactive)
13,FLOT1 (lysine site: K246) (UniProt O75955),2.54 (inactive)
14,ALCAM (lysine site: K75) (UniProt Q13740),9.89 (inactive)
15,UniProt P62851 (lysine site: K114),2.69 (inactive)
16,CHCHD3 (lysine site: K37) (UniProt Q9NX63),1.57 (active)
17,CCT4 (lysine site: K531) (UniProt P50991),3.03 (inactive)
18,ROBO1 (lysine site: K282) (UniProt Q9Y6N7),2.01 (inactive)
19,ANXA3 (lysine site: K154) (UniProt P12429),3.32 (inactive)
20,UniProt Q14574 (lysine site: K281),1.99 (active)

row,Target,lysine labeling ratio R10:1
1,PDCD6IP (lysine site: K313) (UniProt Q8WUM4),2.29 (inactive)
2,FLNB (lysine site: K1425) (UniProt O75369),3.67 (inactive)
3,THBS1 (lysine site: K306) (UniProt P07996),2.27 (inactive)
4,UniProt P48047 (lysine site: K98),1.89 (active)
5,L1CAM (lysine site: K180) (UniProt P32004),1.59 (active)
6,UniProt P08727 (lysine site: K168),4.76 (inactive)
7,UniProt P50281 (lysine site: K337),1.7 (active)
8,ATP1B1 (lysine site: K288) (UniProt P05026),13.2 (inactive)
9,IQGAP1 (lysine site: K1389) (UniProt P46940),5.25 (inactive)
10,L1CAM (lysine site: K530) (UniProt P32004),7.51 (inactive)
11,RPL22 (lysine site: K107) (UniProt P35268),2.29 (inactive)
12,UniProt Q99623 (lysine site: K216),2.79 (inactive)
13,PLOD2 (lysine site: K358) (UniProt O00469),2.23 (inactive)
14,PLXND1 (lysine site: K310) (UniProt Q9Y4D7),3.11 (inactive)
15,UniProt P08727 (lysine site: K118),3.16 (inactive)
16,PTGFRN (lysine site: K579) (UniProt Q9P2B2),2.67 (inactive)
17,HSPA9 (lysine site: K76) (UniProt P38646),3.36 (inactive)
18,FLNA (lysine site: K338) (UniProt P21333),3.9 (inactive)
19,MSLN (lysine site: K299) (UniProt Q13421),3.1 (inactive)
20,UniProt Q15149 (lysine site: K1725),1.57 (active)
